# Results from PubChem BioAssay.
# Activity calls are given as the source filed them.
# Experiments:
# Albumin (Bos taurus) = Albumin (Bos taurus) (UniProt P02769); test: compounds binding labelled BSA control protein – biochemical, small-molecule microarray, Alexa647 label, 635/667 nm fluorescence, artefact control for SMM control protein annotation, profiling panel (AID 1118); settings: BSA-A647 binding, fluorescence 635 nm, higher = more signal;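 further: score merges 667 nm emission intensity and signal-to-noise per printed compound spot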
# Sequence of Albumin (Bos taurus) (P02769 whole entry, looked up): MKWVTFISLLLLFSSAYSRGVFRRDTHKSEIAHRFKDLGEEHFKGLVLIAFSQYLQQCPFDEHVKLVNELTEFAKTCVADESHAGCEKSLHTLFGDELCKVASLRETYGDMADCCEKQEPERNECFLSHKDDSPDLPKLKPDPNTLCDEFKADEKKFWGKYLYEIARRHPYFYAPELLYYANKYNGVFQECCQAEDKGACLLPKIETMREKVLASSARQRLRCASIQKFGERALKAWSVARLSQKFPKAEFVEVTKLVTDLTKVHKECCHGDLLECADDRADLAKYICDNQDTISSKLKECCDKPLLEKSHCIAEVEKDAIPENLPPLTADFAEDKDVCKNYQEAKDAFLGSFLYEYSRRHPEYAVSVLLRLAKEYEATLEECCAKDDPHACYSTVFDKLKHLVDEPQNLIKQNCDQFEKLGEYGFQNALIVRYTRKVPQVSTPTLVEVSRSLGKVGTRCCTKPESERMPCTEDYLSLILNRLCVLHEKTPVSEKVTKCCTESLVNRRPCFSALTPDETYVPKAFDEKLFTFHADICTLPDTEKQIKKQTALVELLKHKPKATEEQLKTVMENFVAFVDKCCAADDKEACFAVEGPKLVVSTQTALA
# [1] = probe aXIP binding to arrayed compounds – biochemical, NeuroSMM set, 635/667 nm fluorescence, primary screen (AID 1119); settings: small-molecule microarray, higher = more signal, called active from +8 up or from −8 down;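 further: probe is the protein aXip251-270 applied at 1 µg/mL to compound-printed slides; binding of probe to printed compounds measured as 667 nm fluorescence plus signal to noise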
# [2] = probe aNOTCH3 binding on compound microarray – biochemical, small-molecule microarray, 635/667 nm fluorescence, primary screen (AID 1120); settings: higher = more signal;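 further: probe is a biotin-tagged antibody raised against NOTCH3 rather than NOTCH3 protein; score merges spot fluorescence near 667 nm with spot signal to noise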
# [3] = probe aNOTCH2 binding on compound microarray – biochemical, small-molecule microarray, 635/667 nm fluorescence, primary screen (AID 1121); settings: higher = more signal;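 further: score merges feature fluorescence read at 667 nm with its signal to noise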
# [4] = molecular target: Carbonic anhydrase 2 (Homo sapiens) (UniProt P00918); test: compounds binding carbonic anhydrase 2 – biochemical, small-molecule microarray, Alexa647-labelled CAII, profiling panel (AID 1122); settings: CAII-A647 binding fluorescence, higher = more signal
# [5] = COS7 lysate on small-molecule microarray, probe aHis, 635 nm (AID 1123); settings: COS7 cell lysate, fluorescence, higher = more signal;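 further: z-score combines 667nm fluorescence intensity with signal-to-noise per printed compound spot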
# [6] = probe aLAP1 signal on lysate-treated microarray – cell lysate, small-molecule microarray, COS7 lysate, primary screen (AID 1124); settings: probe aLAP1, fluorescence, higher = more signal;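 further: lysate comes from COS7 cells expressing LAP1 and is applied at 0.3 µg/mL; score merges spot fluorescence near 667 nm with signal-to-noise over triplicate slides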
# Sam68 (KHDRBS1) = test: compounds binding KHDRBS1 protein – biochemical, small-molecule microarray, 635 nm fluorescence, primary screen (AID 1125); settings: higher = more signal;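 further: score merges 667 nm channel intensity with signal to noise over triplicate slides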
# [7] = system: Chordin-like protein 2 (CHRDL2); test: compounds binding chordin-like 2 – biochemical, small-molecule microarray, 635 nm fluorescence, primary screen (AID 1126); settings: fluorescence 635 nm, higher = more signal;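 further: printed compound slides probed with Chrdl2 protein at 4 µg/mL for 1 h at 4 C; score merges 667 nm emission intensity with signal to noise over three replicate slides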
# [8] = molecular target: Concanavalin-A (Canavalia ensiformis) (UniProt P02866); test: compounds binding concanavalin A lectin – biochemical, small-molecule microarray, Alexa647 label, 635 nm, artefact control for SMM control protein annotation, primary screen (AID 1127); settings: ConA-A647 binding fluorescence, higher = more signal;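 further: z combines 667 nm emission intensity with signal-to-noise across three replicate slides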
# Sequence of Concanavalin-A (Canavalia ensiformis) (P02866 whole entry, looked up): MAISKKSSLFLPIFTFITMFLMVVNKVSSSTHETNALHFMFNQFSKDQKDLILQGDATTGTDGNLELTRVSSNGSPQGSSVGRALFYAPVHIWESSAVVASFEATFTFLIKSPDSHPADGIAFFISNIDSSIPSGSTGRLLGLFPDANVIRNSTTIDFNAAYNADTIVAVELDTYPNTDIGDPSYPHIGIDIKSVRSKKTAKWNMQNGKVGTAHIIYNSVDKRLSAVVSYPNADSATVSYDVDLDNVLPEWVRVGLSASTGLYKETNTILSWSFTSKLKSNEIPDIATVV
Structure (SMILES),composite z-score (Albumin (Bos taurus)),composite Z-score [1],composite z-score [2],composite z-score [3],composite z-score [4],composite z-score [5],composite z-score [6],composite z-score (Sam68 (KHDRBS1)),composite z-score [7],composite z-score [8]
C=C(/C(=C/C[C@H](OC(C)=O)c1ccc(OCCO)cc1)c1cnc2ccccc2c1)C(C)C,-0.154,-0.229 (inactive),0.0418,-0.146,0.885,0.575,-0.315,1.3,1.2,1.09
O=C1C[C@@H](O)[C@@H](O)[C@@H]2[C@@H]3C(=O)N(c4ccc(F)cc4F)C(=O)[C@@H]3CC[C@@H]12,0.129,-0.521 (inactive),-0.0631,-0.118,0.234,-0.344,0.495,0.236,0.65,-0.397
COCCOC(=O)N1C(=O)[C@@]2(c3cc(C#Cc4ccc(OC)cc4)ccc31)[C@H](C(=O)N1CCN(c3ncccn3)CC1)[C@H]1C(=O)O[C@H](c3ccccc3)[C@H](c3ccccc3)N1[C@@H]2c1ccc(OCCO)cc1,-0.447,0.549 (inactive),0.311,0.0966,0.31,1.1,0.634,0.556,0.792,1.08
[N-]=[N+]=NCc1ccccc1[C@@H]1OC(c2ccc(OCCCO)cc2)=N[C@]1(Cc1ccccc1)C(=O)N1CCOCC1,0.923,0.0976 (inactive),0.387,0.34,0.514,3.06,0.827,1.32,0.766,1.16
O=C1[C@H]2[C@H]3[C@H](O)[C@H](O)CC(=NO[C@@H]4O[C@H](CO)[C@@H](O)[C@H](O)[C@H]4O)[C@@H]3CC[C@H]2C(=O)N1Cc1ccccc1,-0.0679,0.0769 (inactive),0.0744,-0.0623,-0.568,-0.658,0.0054,0.64,-0.293,-0.664
COc1ccc([Si](C)(C)[C@@H]2[C@@H](CCO)O[C@]3(C(=O)N(Cc4ccc(NC(C)=O)cc4)c4ccccc43)[C@H]2C)cc1,0.78,0.19 (inactive),0.217,0.0884,0.574,1.08,0.222,1.15,0.465,1.1
CC(CCN1CCCCc2nc(C)c(C)cc21)=NOC(C)CN1CCCCc2nc(C)c(C)cc21 (stereo not given),0.845,0.833 (inactive),0.284,-0.0131,0.503,1.12,0.858,1.3,1.25,0.898
COc1ccc(O[C@H]2C=C[C@@H](c3ccccc3)O[C@@H]2COC(=O)CCC(C)=NOCC[C@@H]2C=C[C@H](OC(C)=O)[C@@H](COC(C)=O)O2)cc1,-0.598,0.806 (inactive),0.297,-0.0028,0.654,0.938,0.203,-0.23,-0.0022,-0.997
COC(=O)[C@H](C)NC(=O)CCC1CC(OC(=O)NCc2cccc3ccccc23)CC2(CCCC(COC(=O)NCCc3ccc(Cl)cc3)O2)O1 (stereo not given in full),0.147,0.108 (inactive),-0.176,-0.0868,0.535,0.631,-0.422,1.23,-0.0578,0.946
CC(C)CON=C1C[C@@H](O)[C@@H](O)[C@@H]2[C@@H]3C(=O)N(C[C@@H]4CCCO4)C(=O)[C@@H]3CC[C@H]12,-0.3,-0.311 (inactive),-0.101,-0.0659,0.0765,0.737,-0.193,0.697,-0.0163,0.12
CC[C@@H](c1ccccc1)n1c(=O)n2n(c1=O)[C@H]1[C@H](O)[C@@H]3O[C@@H]3C(=NOCC(C)C)[C@H]1CC2,-0.231,-0.0127 (inactive),-0.0189,-0.0986,0.308,0.0644,0.422,0.362,-0.086,0.0275
CCOC(=O)[C@H](Cc1ccccc1)NC(=O)CCC1CC(OC(=O)NCCc2ccc(F)cc2)CC2(CCCC(COC(=O)NCC(c3ccccc3)c3ccccc3)O2)O1 (stereo not given in full),0.641,0.066 (inactive),-0.0893,-0.037,0.16,1.04,0.0435,1.32,0.227,0.992
CCOC(=O)C[C@H]1[C@H](OC(=O)c2ccc(C(=O)c3ccccc3)cc2)[C@@H](NC(=O)c2ccc(-c3ccccc3)cc2)c2cc(OCCCO)ccc2N1C(=O)c1ccc2ccccc2n1,0.0279,0.228 (inactive),0.0084,-0.101,0.0886,0.71,-0.142,1.31,0.611,0.844
C=CCOC(=O)[C@H]1[C@@H]2C(=O)O[C@@H](c3ccccc3)[C@@H](c3ccccc3)N2[C@@H](c2ccc(OCCOC(=O)[C@H]3C[C@H]4C(=O)N[C@@H](Cc5ccccc5)C(=O)N4[C@H]3c3ccc(O)cc3)cc2)[C@]12C(=O)Nc1ccccc12,-0.757,0.89 (inactive),-0.0932,-0.131,0.553,1.71,0.832,1.31,1.38,1.16
CCOC(=O)CCN1C(=O)[C@H]2[C@H]3[C@H](O)[C@H](O)CC(=NOCc4ccccc4)[C@@H]3CC[C@H]2C1=O,0.762,0.415 (inactive),-0.0996,-0.199,0.381,0.317,0.784,0.37,0.116,0.246
COCCOC(=O)N1C(=O)[C@@]2(c3cc(C#Cc4ccc(OC)cc4)ccc31)[C@H](c1ccc(O)cc1)N1[C@H](c3ccccc3)[C@H](c3ccccc3)OC(=O)[C@H]1[C@@H]2C(N)=O,0.595,0.0583 (inactive),0.357,-0.108,0.48,1.52,0.364,1.29,0.356,1.12

Structure (SMILES),composite z-score (Albumin (Bos taurus)),composite Z-score [1],composite z-score [2],composite z-score [3],composite z-score [4],composite z-score [5],composite z-score [6],composite z-score (Sam68 (KHDRBS1)),composite z-score [7],composite z-score [8]
CCOC(=O)NN=C1C[C@@H](O)[C@@H](O)[C@@H]2[C@@H]3C(=O)N(C4CCCCC4)C(=O)[C@@H]3CC[C@H]12,0.801,-0.0662 (inactive),0.0242,-0.037,-0.0418,0.387,0.16,0.458,0.0341,0.357
N#Cc1ccc(NN2C(C(O)c3cccc4ccccc34)C=CC3C(=O)N(c4ccccc4)C(=O)C32)cc1 (stereo not given),0.595,0.544 (inactive),0.479,0.0687,0.696,2.82,0.599,1.31,-0.0989,0.926
CC(=O)OC[C@H]1O[C@@H](ON=C[C@@H](C)[C@H](OCc2ccccc2)C(C)C)[C@H](OC(C)=O)[C@@H](OC(C)=O)[C@@H]1OC(C)=O,-0.25,0.0474 (inactive),-0.0672,-0.159,-0.934,-0.0857,-0.246,0.96,-0.838,0.468
CC(C)NC(=O)[C@@H]1c2ccccc2C(=O)N(CC23CC4CC(CC(C4)C2)C3)[C@H]1c1ccc(CO)cc1,0.283,-0.178 (inactive),0.106,-0.125,0.25,1.65,0.397,1.3,0.533,1.08
O=C1C2=CC[C@H]3C(=O)N(Cc4ccc5c(c4)OCO5)C(=O)[C@H]3[C@H]2[C@H](O)[C@@H]2O[C@H]12,-0.176,0.0248 (inactive),-0.0229,-0.14,-0.0365,-0.142,0.397,0.21,0.529,0.534
CN1C(=O)C2C=CC(C(O)C(c3ccccc3)c3ccccc3)N(NC(=O)OC(C)(C)C)C2C1=O (stereo not given),1.03,1.84 (inactive),0.687,0.498,0.793,3.42,1,1.33,0.0789,1.19
CCOC(=O)CCN1C(=O)[C@H]2[C@H]3[C@H](O)C=CC(=O)[C@@H]3CC[C@H]2C1=O,-0.186,0.422 (inactive),-0.0449,-0.0686,-0.078,0.107,-0.225,0.323,0.34,0.412
c1ccc(C2NCCc3c2[nH]c2ccccc32)cc1 (stereo not given),0.0809,-0.0389 (inactive),0.0876,-0.053,0.743,-0.0295,-0.0502,-0.409,0.195,-0.082
CC(C)(C)N1C(=O)[C@H]2[C@H]3[C@H](O)[C@H](O)CC(=NO[C@@H]4O[C@H](CO)[C@@H](O)[C@H](O)[C@H]4O)[C@@H]3CC[C@H]2C1=O,-0.524,0.406 (inactive),-0.059,-0.154,0.361,0.741,0.649,1.24,1.07,0.0237
C=C(/C(=C/C[C@H](OC(=O)c1ccncc1)c1ccc(OCCO)cc1)c1cnc2ccccc2c1)C(C)C,0.139,0.184 (inactive),0.173,-0.118,0.946,0.118,0.62,1.32,1.14,1.16
NC(=O)NCC#Cc1ccc2c(c1)[C@]1(C(=O)N2)[C@H](c2ccc(O)cc2)N2[C@H](c3ccccc3)[C@H](c3ccccc3)OC(=O)[C@H]2[C@@H]1C(=O)N1CCCCCCC1,-0.476,0.645 (inactive),0.976,-0.172,0.39,0.594,0.596,0.792,0.983,0.848
COc1cccc([C@H]2Oc3ccc(OC)cc3C(=NO[C@H](C)c3cn([C@@H]4COC[C@H]4O)nn3)[C@@H]2O)c1,-0.224,-0.0239 (inactive),-0.279,-0.179,0.377,-0.162,-0.358,-0.523,-0.353,0.472
CC(CCN1CCc2nc(-c3ccccc3)c(-c3ccccc3)cc2C1)=NO[C@@H](C)c1cn([C@H](CO)Cc2ccccc2)nn1,0.908,0.715 (inactive),0.0242,-0.117,0.526,-0.478,-0.208,-0.163,0.0808,-0.602
O=C1[C@H]2[C@H]3[C@H](O)[C@H](O)CC(=NOCc4ccccc4)[C@H]3CC[C@H]2C(=O)N1c1ccc(F)cc1F,0.155,-0.801 (inactive),-0.308,-0.265,0.784,-0.137,-0.713,-0.626,0.0499,-0.111
O=C(NN=C1C[C@@H](O)[C@@H](O)[C@@H]2[C@@H]3C(=O)N(c4cccc(Oc5ccccc5)c4)C(=O)[C@@H]3CC[C@@H]12)OCc1ccccc1,0.564,0.187 (inactive),0.0425,-0.0995,-0.249,0.36,-0.0773,0.24,0.162,0.277
CS(=O)(=O)CCOC(=O)C1=CC(CCCO)=CC(c2cccs2)N(Cc2cccc(OC(F)(F)F)c2)C=C1C(=O)OCCS(C)(=O)=O (stereo not given),1.03,0.0987 (inactive),0.106,-0.0358,0.809,1.1,0.678,1.18,-0.607,1.16
